# An excerpt weighted towards active compounds, which were near 8.9% of everything screened.
# MCF10A rereplic = DNA re-replication induction in MCF 10a cells | MCF 10A DNA re-replication, Hoechst nuclear intensity, 48 h | Potency, µM (doses to about 46.1 µM), for the others: at the top dose activity, positive = re-replication, usual class: activators | actives 2.9% (n = 350,000); note: potency is the fitted concentration of half-maximal effect; % of control where 0% means no effect; nearly all actives have a fitted effect of over 50% in size
# KB-V1 MDR tox = kills drug-selected multidrug resistant KB-V1 cells; Potency, µM (series often up to 46.1 µM), usual class: cytotoxic; KB-V1 MDR cells viability, CellTiter-Glo, 72 h; AID 1347076; actives 3.4% (n = 400,000); note: potency is the fitted concentration of half-maximal effect; % is set by controls: 0 for no effect and ±100 for the full control effect; nearly all actives have a fitted effect of over 60% in size
#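 qHTS viability screen in drug-selected KB-V1 MDR cells: 72 h compound treatment at 37 degrees C, ATP luminescence end point.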
# DRD3 antagonist = D3 dopamine receptor (human) antagonism; P35462; D3R cells, DiscoveRx beta-arrestin luminescence, antagonist mode; hits give low values; max response, negative = inhibition, %; actives 2.5% (n = 360,000); in the data active = max response below about -50%; inconclusive = no clear call, values can overlap the other calls; note: % is set by controls: 0 for no effect and ±100 for the full control effect
# Target sequence (P35462 whole entry, looked up): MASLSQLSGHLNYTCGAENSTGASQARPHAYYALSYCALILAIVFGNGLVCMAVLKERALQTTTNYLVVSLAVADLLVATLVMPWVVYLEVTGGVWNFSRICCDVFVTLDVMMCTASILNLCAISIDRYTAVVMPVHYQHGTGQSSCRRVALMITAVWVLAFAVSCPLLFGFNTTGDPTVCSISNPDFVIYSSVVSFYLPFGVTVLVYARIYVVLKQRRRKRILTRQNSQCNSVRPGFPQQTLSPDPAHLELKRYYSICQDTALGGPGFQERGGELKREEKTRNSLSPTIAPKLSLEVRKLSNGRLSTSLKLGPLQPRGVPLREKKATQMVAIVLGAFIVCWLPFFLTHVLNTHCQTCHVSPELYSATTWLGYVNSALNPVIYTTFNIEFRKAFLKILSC
#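 Cells expressing the human receptor were seeded at 1500 cells/well, incubated overnight at 37 degrees C in 5% CO2, then exposed to library compounds with dopamine controls for 90 minutes at 37 degrees C before luminescent detection.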
# SW480 rereplic = inducers of DNA re-replication in SW480 colon cancer cells. SW480 DNA re-replication, Hoechst DNA content imaging, 48 h. Potency, µM (highest dose often 46.1 µM), without a hit: at the top dose re-replication activation, actives largely listed as activators. actives 1.8% (n = 340,000); note: potency is the fitted concentration of half-maximal effect; % of control where 0% means no effect; nearly all actives have a fitted effect of over 55% in size
#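 Cells (250 per well) received 23 nL compound or DMSO by pin tool and were kept 48 hr at 37 C, 5% CO2. Nuclei were then stained with Hoechst for 40 min and scanned for DNA content.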
# KB-3-1 cytotox = KB-3-1 parental cell cytotoxicity. KB-3-1 viability, CellTiter-Glo ATP luminescence, 72 h. Potency, µM (highest dose often 46.1 µM), usual class: cytotoxic. actives 1.4% (n = 400,000); note: potency is the fitted concentration of half-maximal effect; % is set by controls: 0 for no effect and ±100 for the full control effect; nearly all actives have a fitted effect of over 60% in size
#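 Screening of KB-3-1 cells (DMEM, 10% FBS, phenol-red free) ran from lowest to highest compound concentration; after 72 h at 37 °C viability was read luminescently and curves fitted.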
# DRD3 agonist = activates the human D3 dopamine receptor; AID 652048; D3R DiscoveRx beta-arrestin cells, luminescence, 90 min; max activation, %; P35462; actives 0.58% (n = 410,000); in the data active = max activation above about 30%; note: 0% is about no effect
#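 Agonist mode: compounds and dopamine controls were applied to plated cells for 90 min at 37 degrees C after an overnight attachment at 1500 cells/well. Luminescent read-out followed 30 - 60 minutes at room temperature with DiscoveRx detection reagent.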
# Starred values were filed as active, the others as inactive; i = inactive; ? = inconclusive; . = not tested or not shown; [ ] = remark or other dose. Unless noted, calls come from the whole dose curve; as a rule, active = well fitted curve in the direction sought with a large enough effect; inconclusive = small, poorly fitted or top-dose-only effect, or another doubt; inactive = no such curve, though single readings can be large; an effect the other way counts as inactive or inconclusive.
SMILES,MCF10A rereplic,KB-V1 MDR tox,DRD3 antagonist,SW480 rereplic,KB-3-1 cytotox,DRD3 agonist
Cc1ccc(-n2nnnc2-c2cnc(-c3cccnc3)nc2C(F)(F)F)cc1,5.8%,20.6µM*,5.5,0.0%,?,-0.6
CC(C)NC(=O)C1(C#N)C=C1c1ccccc1 (configuration not stated),.,?,0.0,.,8.2µM*,-5.9
CCCCCCSc1cccc(-c2nc3ccc(Cl)cn3c2NCc2ccccc2)c1,20.6µM*,?,33.0,-2.9%,i,14.4
CC(=O)N(CCCc1ccc(C(C)(C)C)cc1)CCCN(C)C,-2.2%,i,-28.3,0.7%,i,-26.0
Cc1ccc(C)c(NC(=O)c2cnc3sc(N4CCOCC4)nn3c2=O)c1,.,.,.,.,.,-45.5
CC(Oc1ccc(F)cc1)C(=O)NCC1(N(C)C)CCCCC1 (configuration not stated),.,i,.,.,i,-16.3
CCOC(=O)/C=c1\s/c(=C\c2ccc3cc(OC)ccc3c2)c(=O)n1CC(=O)NCC1CCCO1 (configuration not stated),11.6µM*,18.4µM*,0.0,25.4%,20.6µM*,2.2
O=C(NC1CCCC1)c1cnn2c1NC(=C1CC1)C=C2C(F)F,.,i,.,.,?,.
Cc1cccc(CS(=O)(=O)c2nnc([C@H](Cc3ccccc3)NC(=O)OC(C)(C)C)o2)c1,3.26µM*,?,-76.5*,?,?,-30.0
O=C(Nc1ccc(Cl)c(Cl)c1)Nc1nnc(CSc2ccccc2)s1,?,14.6µM*,0.5,?,?,3.0
N=c1ccn(Cc2ccc(F)cc2)cc1,13.2%,i,1.9,-4.3%,5.8µM*,5.8
CCNc1nc(-c2sc(NC(=O)C(C)(C)C)nc2C)c(-n2cc(-c3ccccc3)nn2)s1,.,18.4µM*,180.0,.,?,31.3*
CC(CC(=O)NC(C)c1ccc2c(c1)OCCO2)c1ccccc1 (configuration not stated),5.4%,25.9µM*,7.1,-44.3%,i,-4.5
COc1ccc(-n2c(COc3ccc(C)cc3)nnc2SCc2ccc(C#N)cc2)cc1,5.8%,6.51µM*,8.7,1.1%,i,8.7
Cn1c(=O)c2nc(SCC(=O)Nc3cc(Cl)ccc3Cl)n(C)c2n(C)c1=O,.,.,.,.,.,6.6
CC(C)C[C@H]1C(=O)N2CCC[C@H]2[C@]2(O)O[C@](NC(=O)[C@@H]3C=C4c5cccc6[nH]c(Br)c(c56)C[C@H]4N(C)C3)(C(C)C)C(=O)N12,.,.,.,.,.,39.5*
Cc1cccc(NC(=S)NNC(=O)c2csc(C(C)C)c2)c1,?,20.6µM*,15.1,-1.8%,i,-3.3
COC(=O)c1cccc(S(=O)(=O)N2CCC(NC(=O)NC34CC5CC(CC(C5)C3)C4)CC2)c1,-3.6%,11.6µM*,13.5,5.8%,i,5.2
O=C(CN1C(=O)C2(SCC(=O)N2c2cccc(Cl)c2)c2ccccc21)NCc1ccccc1 (configuration not stated),.,?,.,.,i,-4.4
COc1ccccc1Nc1nc(N)nc(CN2CCN(c3ccccc3)CC2)n1,?,?,?,-4.2%,i,3.5
CC(=O)N1CCN(CC(=O)Nc2ccc(C)c(S(=O)(=O)N(C)C)c2)CC1,?,i,-18.5,-18.5%,i,-4.6
O=C(NCCc1ccccc1)C1CCCN(S(=O)(=O)c2cnc[nH]2)C1 (configuration not stated),9.1%,i,-23.2,0.2%,i,-1.4
COc1ccc(OCC(=O)Nc2ccc3c(c2)nc(CCN2CCC(C)CC2)n3C)cc1,-1.5%,i,?,-19.2%,i,-4.5
COCCCNc1oc(-c2cccs2)nc1S(=O)(=O)c1ccc(C)cc1,-5.7%,14.6µM*,-27.6,-1.5%,i,-7.6
O=[N+]([O-])c1ccc(O)c(-c2cc(C(F)(F)F)nc(-c3ccccc3)n2)c1,?,?,7.1,14.8%,1.46µM*,8.3
COc1ccc(Nc2nc(N)nc(CN3CCOCC3)n2)cc1,-20.7%,i,3.8,-20.7%[9.22 µM],i,1.0
O=C(NNc1ncnc2c1cnn2-c1ccccc1)c1cccc(Cl)c1,.,i,.,.,i,-4.0
Cc1ccc2nc(N3CCN(C)CC3)c(C#N)cc2c1,2.1%,i,?,1.3%,i,-15.4
